The campaign covered roughly 290,000 compounds. About 1,800 (0.62%) were called active. The full list was thinned out, with actives kept by preference. A number with no mark means an inactive call. No stated cut-off is given here; in the data, active means inhibition above about 50%; inactive means the rest.
Assay: inhibition of NOD2-driven NF-kB reporter – cell-based, luminescence, uHTS, HEK293 (AID 1566)
Conditions: HEK293 NOD2/NF-kB luciferase reporter, at 4 µM, active compounds read high

Structure (SMILES)	inhibition
Cc1ccc(NS(=O)(=O)c2ccc(-c3cnc(C4CC4)o3)cc2)cc1	-3.1%
Cc1nc(SCc2ccc(C(=O)O)cc2)nc2c1CCCC2	54.6% (active)
Cc1ccc(SCCN2CCN(CC(C)C)CCC2=O)cc1	-18.4%
Nc1ncnc2c1ncn2Cc1ccccc1	6.4%
Cc1cc(C(=O)COC(=O)c2ccc3c(c2)OCO3)c(C)n1Cc1cccs1	-8.7%
COCCn1c(C)cc(C2=NNC(=Nc3ccccc3)SC2)c1C	-146%
Nc1ccc(-c2nc3ccc(N)cc3[nH]2)cc1	-7%
CC(=O)Nc1ccc(S(=O)(=O)Nc2nc3ccccc3nc2N2CCCC2)cc1	-6%
CNc1nc2cc([N+](=O)[O-])c([N+](=O)[O-])cc2nc1NC	18.9%
Cc1ccc2[nH]c3c(N4CCN(Cc5ccc6c(c5)OCO6)CC4)ncnc3c2c1	49.8%
COCc1cc(C)nc(SCC(=O)Nc2cc(C(F)(F)F)ccc2N2CCOCC2)c1C#N	58.6% (active)
COc1ccc(CC(=O)Nc2ccc(OC)nc2)cc1	6.1%
Cc1ncc(CO)c(CNc2ccc(-c3nc4ccccc4[nH]3)cc2)c1O	-99.7%
CCCc1cc(=O)oc2c3c(c(Cl)cc12)OCN(CCCO)C3	-64.8%
Cc1[nH]n(-c2ccccc2)c(=O)c1-c1ccc(Cl)cc1	-50.4%
CC1CCc2sc3ncnc(N4CCN(C)CC4)c3c2C1 (stereo unspecified)	12.6%
Cc1ccccc1C(=O)Nc1ccc(N2CCN(C(=O)c3ccco3)CC2)cc1	3.9%
CCC(=O)Nc1cc2nn(-c3ccccc3)nc2cc1Cl	-189%
C=CCn1c(-c2cccn(Cc3ccc(Cl)cc3)c2=O)n[nH]c1=S	50.3% (active)
COc1cccc(/C=N/Nc2ccc(C(=O)O)cc2)c1O	82.8% (active)
CCOC(=O)Cc1ccc(NC(=O)c2ccc(C(C)(C)C)cc2)cc1	61.9% (active)
COC(=O)c1ccc(C(=O)NC(=S)Nc2nc3c(s2)CCCC3)cc1	5.1%
COC(=O)c1ccc(NC(=O)c2ccccc2NS(C)(=O)=O)cc1	6.5%
O=c1cc(CSc2nc3ccccc3c(=O)[nH]2)c2ccc(O)cc2o1	70.3% (active)
COc1ccccc1/C=C1\SC(=S)N(CCC(=O)N2CCCCC2CCO)C1=O (stereo unspecified)	5.9%
O=C(Nc1ccc(O)c(C(=O)O)c1)Oc1ccccc1	8.6%

Structure (SMILES)	inhibition
Cc1occc1-c1nnc(SCC(=O)NCC2CCCO2)n1C (stereo unspecified)	8.4%
COc1ccc(O)c(-c2[nH]ncc2C(=O)c2cccc(C)c2)c1	9.9%
Cc1cc(C=C2C(=O)c3ccccc3C2=O)c(C)n1-c1ccccc1	5.9%
COc1ccc(-c2nc(C#N)c(N3CCN(c4cccc(Cl)c4)CC3)o2)cc1OC	0.1%
O=S(=O)(Nc1ccc(N2CCOCC2)cc1)c1ccc(F)cc1F	-1.9%
Cc1ccc(S(=O)(=O)NCC(=O)OCC(=O)c2ccc(Br)s2)cc1	-2.2%
c1ccc2c(-c3c[nH]c4ccccc34)c3ccccc3nc2c1	0%
CN(C)c1ccc(C2N(C(=O)N3CCOCC3)CCN2S(=O)(=O)c2ccccc2)cc1 (stereo unspecified)	13.1%
Cc1ccc(C(=O)c2cnc3ccccc3c2-c2ccccc2)cc1	50.7% (active)
Cc1ccc2[nH]c(C)c(/C=C/c3cc[n+](C)cc3)c2c1	29.1%
Cc1cc(C(=O)NCC2COc3ccccc3O2)c2ccccc2n1 (stereo unspecified)	17.7%
CCn1c(C)nc2cc(-c3nc4n(n3)Cc3ccccc3-4)ccc21	93% (active)
CCCc1cc(=O)oc2cc(OCC(=O)NCc3ccccn3)ccc12	8.8%
Fc1ccc2[nH]c3c(NCc4ccccc4)ncnc3c2c1	62.7% (active)
O=C(NN/C(=N/S(=O)(=O)c1ccc(Cl)cc1)c1ccccc1)c1cccc(Cl)c1	-51.7%
COc1ccc(NC(=S)NCCc2ccccc2)c(C)c1	1.7%
CCN(CC)c1ccc2cc(-c3nc4ccccc4[nH]3)c(=O)oc2c1	-69.7%
COc1cccc(C2CC(=O)NC(SC)=C2C#N)c1 (stereo unspecified)	27.4%
CN1C(=O)/C(=C/c2ccccc2F)Sc2ccc(C(=O)N3CCCC3)cc21	37.3%
CCN(CC)S(=O)(=O)c1ccc(/C(O)=C2/C(=O)C(=O)N(CCOC)C2c2ccccc2)cc1 (stereo unspecified)	8.8%
Cc1cc(C(=O)OCC(=O)Nc2cc(S(=O)(=O)N(C)C)ccc2Cl)c2ccccc2n1	10.5%
CCCCCCn1ccc(=N)cc1	40.3%
CCCc1cc(C(=O)Nc2ccc(C(=O)c3ccc(C)cc3)cc2)n(C)n1	23.6%
COc1ccc(CC(NC(C)=O)C(=O)NC2CCN(C(=O)C3CCCCC3)CC2)cc1OC (stereo unspecified)	13.5%
CC1CCCN(c2ncnc3c2cnn3-c2ccccc2)C1 (stereo unspecified)	-14.2%
